Screens: PubChem BioAssay, several laboratories
M1 agonist: agonists of M1 muscarinic receptor | CHO-M1 cells, Fluo-4 calcium fluorescence, agonist mode; stronger effect = higher value | B-score at 10 µM | 3% of 64,000 active | AID 626;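 active = fluorescence rise, raw or as B-score row- and column-corrected plate score, outside the 99.7% band of its plate's samples, either direction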
D1 mod: allosteric modulators of human D1 dopamine receptor | P21728 | HEK293 D1, CRE-luciferase, dopamine EC30 potentiation; actives deviate in either direction | B-score at 10 µM | 5.9% of 58,000 active | AID 641;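 active = luminescence count or its row- and column-corrected plate score outside the 99.7% band of the plate's sample wells, on either side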
M1 antag: M1 muscarinic receptor (rat) antagonism; 3.4% of 64,000 active; CHO-M1 cells, Fluo-4 calcium, ACh EC80 antagonist mode; stronger effect = lower value; B-score at 10 µM;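 active = calcium fluorescence response, raw or row-and-column corrected B-score, differing from the plate sample mean either way at a set confidence level, mostly lower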
FXIa mix inh: inhibitors of human coagulation factor XIa, pooled mixtures; 0.19% of 62,000 active; purified FXIa, fluorogenic substrate; inhibition, % at 5 µM; P03951;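 also: each value is inhibition by a whole ten-compound pool holding the compound; 0% = enzyme with no mixture and 100% = wells lacking enzyme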
FXIIa mix inh: inhibitors of human coagulation factor XIIa, pooled mixtures; P00748; 0.2% of 62,000 active; inhibition, % at 5 µM; purified FXIIa, fluorogenic substrate; AID 684;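 also: 0% = enzyme without compound and 100% = no enzyme blank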
DAT uptake mod: human DAT dopamine uptake with cocaine, either direction. 1.3% of 110,000 active. B-score at 10 µM. AID 449768. Q01959. LLC-PK1 hDAT cells, [14C]-dopamine uptake with cocaine IC80; actives deviate in either direction;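 active = Z score or B-score, a plate-position-corrected score, falls beyond the plate's 99.7% confidence bounds, in either direction; inactive = both scores lie inside the 99.7% bounds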;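 also: scored against the spread of the other compound wells on the same plate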
M1 ag confirm: rat M1 muscarinic agonism, confirmation; shares compounds with M1 agonist; CHO-M1 cells, Fluo-4 calcium fluorescence, agonist mode; actives lie on both sides; fluorescence change (max-min) at 10 µM; 19% of 1,700 active; AID 1488;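 active = fluorescence change differs from the solvent-only DMSO control mean at a set confidence level in both duplicate runs; inconclusive = differs from solvent-only control mean in just one of two runs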;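 also: an EC20 dose of acetylcholine follows compound addition during the same imaging run; raw fluorescence intensity difference in instrument units with no normalization to controls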
M4 agonist ctr: activates rat M4 receptor in counter-screen for M1 agonists. shares compounds with M1 agonist. CHO M4/Gqi5 cells, Fluo-4 calcium fluorescence, agonist mode; actives lie on both sides. fluorescence change (max-min) at 10 µM. 9% of 1,700 active. AID 1741;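 active = fluorescence change differing from the plate's solvent-only control wells at 99.7% confidence in both duplicates, whether higher or lower; inconclusive = differs from solvent controls in only one of two duplicates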
Target sequence (P08485 whole entry, looked up): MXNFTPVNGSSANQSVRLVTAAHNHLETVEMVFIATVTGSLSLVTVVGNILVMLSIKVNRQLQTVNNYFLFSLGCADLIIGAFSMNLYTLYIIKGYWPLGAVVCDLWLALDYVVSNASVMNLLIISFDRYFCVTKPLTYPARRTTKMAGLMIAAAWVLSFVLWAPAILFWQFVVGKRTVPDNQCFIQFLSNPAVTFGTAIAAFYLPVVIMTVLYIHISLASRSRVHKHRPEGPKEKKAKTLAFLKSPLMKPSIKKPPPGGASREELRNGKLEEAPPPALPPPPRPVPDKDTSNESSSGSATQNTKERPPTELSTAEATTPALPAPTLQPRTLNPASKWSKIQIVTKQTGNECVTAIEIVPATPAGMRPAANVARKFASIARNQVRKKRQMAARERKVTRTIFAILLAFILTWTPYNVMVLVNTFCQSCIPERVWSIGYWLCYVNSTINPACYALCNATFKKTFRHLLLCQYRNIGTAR
Active calls of the source: *; ? = inconclusive; nt = not tested or not shown. In the library only some 7.4% were active in any assay of this set; here they are far more common. Rule as the data show it, unless noted: active = inhibition above about 20% (passing the limit was not always enough); inactive = the rest.

SMILES | M1 agonist | D1 mod | M1 antag | FXIa mix inh | FXIIa mix inh | DAT uptake mod | M1 ag confirm | M4 agonist ctr
CC(C)c1[nH]nc2c1C(c1cccs1)C(C#N)=C(N)O2 (stereo not given) | nt | nt | nt | nt | nt | 0.11 | nt | nt
CCCCCNC(=O)C(C#N)c1nc2ccccc2nc1N1CC(C)OC(C)C1 (stereo not given) | 2.3 | nt | 1.6 | nt | nt | nt | nt | nt
COc1ccc2[nH]c(=O)c(CN(CCCN(C)C)C(=O)Nc3ccccc3)cc2c1 | -0.0065 | -1.6 | 2.1 | 7 | 2 | -0.13 | nt | nt
COc1ccc2[nH]c(=O)c(CN(CC3CCCO3)C(=O)Nc3ccc(F)cc3)cc2c1 (stereo not given) | 11* | -0.22 | -4.3* | -1 | 12 | 0.26 | -1 | -21
CN(CC(=O)Nc1ccc(C#N)cc1)Cc1ccc(Cl)cc1Cl | nt | nt | nt | nt | nt | 0.27 | nt | nt
CCCCC(=O)Nc1ccc2oc(-c3ccncc3)nc2c1 | 2.5* | 0.43 | 0.098 | 2 | 5 | 1.6 | ? | -49
CC1CCCC(C)N1C(=O)c1cc(F)c(F)cc1Cl (stereo not given) | -0.61 | 0.59 | 0.084 | 2 | -15 | -0.59 | nt | nt
COc1cc2c(cc1OC)C(C(=O)NCCN1CCOCC1)C1c3ccccc3CCN1C2=O (stereo not given) | 0.72 | -0.15 | -1.1 | -9 | -7 | 0.97 | nt | nt
Cc1ccnc(SCCn2c(N3CCN(c4ccccc4)CC3)nc3c2c(=O)[nH]c(=O)n3C)n1 | 6.4* | -4.5* | 0.053 | 1 | -2 | 0.27 | -7.8 | ?
CCOC(=O)c1ccc(-n2c(=O)[nH]c3ccccc3c2=O)cc1 | -2* | -0.43 | 0.55 | 6 | 2 | -0.13 | ? | -75
COC(=O)c1c(C)c(OC(=O)c2c(C)cc(O)c(C=O)c2O)cc(C)c1O | nt | nt | nt | nt | nt | -1.4 | nt | nt
Cc1ccc(-c2nc3cc(N)ccc3o2)cc1 | 2.4* | -3.7* | 0.68 | -7 | 2 | 0.86 | -11 | -14
Cc1ccc(NCc2nnc(SCC(=O)NCc3ccco3)n2CC2CCCO2)cc1Cl (stereo not given) | 0.47 | -1.6 | 0.11 | 2 | 13 | 0.77 | nt | nt
N#Cc1cccc(NC(=O)c2nc(-c3ccccc3)n(-c3ccccc3)n2)c1 | 3.5* | 1.9 | -0.55 | 11 | 6 | 0.69 | -11 | -44
COc1cc(C(=O)N(Cc2cc3cc(C)ccc3[nH]c2=O)CC2CCCO2)cc(OC)c1OC (stereo not given) | nt | 0.14 | nt | 13 | 3 | 0.23 | nt | nt
Cc1cccc(N2CCN(C(=O)Cn3sc4nc(C)cc(C)c4c3=O)CC2C)c1 (stereo not given) | 5.3* | -0.1 | -0.62 | 1 | 9 | 0.59 | -24* | -67*
CCC(=O)c1ccc(OCC(O)Cn2c(C)nc3ccccc32)cc1 (stereo not given) | 6.8* | -2.2 | -0.93 | -3 | 11 | -0.29 | -34* | -96
COc1ccc(NC(=O)c2[nH]c(C)c(C(C)=O)c2C)cc1Cl | 5.5* | nt | -3.1* | 11 | 0 | 0.52 | -2.4 | -16
O=C(NC1CCCCCC1)c1cc(S(=O)(=O)N2CCOCC2)ccc1N1CCCCC1 | 0.48 | 0.64 | 0.14 | 4 | 14 | 0.4 | nt | nt
CCCCCOC(=O)CSc1nc2c(c(=O)[nH]c(=O)n2C)n1Cc1ccc(Cl)cc1 | 0.45 | 0.11 | 0.18 | 6 | 0 | 0.3 | nt | nt
O=C(COc1ccc(S(=O)(=O)N2CCOCC2)cc1)Nc1ccccc1C(F)(F)F | nt | nt | nt | nt | nt | 0.03 | nt | nt
COc1cccc(OC)c1OCCCCCc1c(C)n[nH]c1C | 3* | -0.63 | -0.087 | -5 | 4 | 0.069 | -17 | -44
O=C(CNC(=O)c1ccco1)OC(C(=O)c1ccccc1)c1ccccc1 (stereo not given) | 6.7* | nt | 0.023 | 13 | 5 | 0.058 | -9.8 | ?
CC(=O)N(Cc1ccccc1)c1ncc2c(n1)c(=O)c(C#N)c1ccccn12 | 4* | 0.4 | -0.029 | 7 | 10 | -0.13 | 64* | 38
COc1ccc(-n2nnnc2SCC(=O)Nc2cccc(C)n2)cc1OC | -0.058 | 3.1 | 0.35 | 14 | 2 | 0.02 | nt | nt
CSCCC(NC(N)=O)C(=O)NCc1ccccc1Cl (stereo not given) | 1.1 | -0.86 | 0.37 | 6 | 11 | -0.65 | nt | nt
COC(=O)c1cc2c(=O)n3ccccc3nc2n(C)c1=N | -0.68 | 1.3 | -0.55 | -74 | 0 | nt | nt | nt
O=C(Nc1nc(-c2ccccc2)cs1)C1CCCN(S(=O)(=O)c2cccc([N+](=O)[O-])c2)C1 (stereo not given) | nt | nt | nt | nt | nt | -0.023 | nt | nt
